Assay results from PubChem BioAssay AID2279 (Southern Research Specialized Biocontainment Screening …, 2010).
Potency and affinity values are given separately. Activity calls are given as the source filed them. How the calls were made is not given here.

Assay: HIV-1 Env-mediated cell fusion inhibitors, dose response, CCR5-tropic Env (AID 2279)
Details: CCR5-tropic HIV-1 Env, reporter read-out; series mostly up to 50 µM

outcome, inactive:
C=CCOC(=O)C1=C(C)N=c2s/c(=C3\C(=O)N(CC(=O)O)c4ccccc43)c(=O)n2C1c1ccc(OC)cc1 (centres undefined)
O=C(O)CN1C(=O)/C(=C\c2cccc(OCc3ccc(Cl)cc3Cl)c2)SC1=S
CC(C)S(=O)(=O)C1=NSC2=NC(=O)/C(=C\c3ccc(-c4ccccc4)o3)C(=N)N21
Cc1cc(C)cc(-n2cccc2/C=C2/C(=N)N3C(=NC2=O)SN=C3S(C)(=O)=O)c1
O=C(CSc1nc2ccccc2c(=O)n1Cc1ccccc1)Nc1ccc(Br)cc1C(=O)O
CCc1nnc(NS(=O)(=O)c2ccc(N/C=C(\C=O)c3nc4cc(Cl)ccc4o3)cc2)s1
CCOc1cc(/C=C2/C(=N)N3C(=NC2=O)SN=C3S(=O)(=O)C(C)C)ccc1OC(=O)c1ccco1
COc1ccc(/C=N/NC(=O)c2[nH]c3ccc(Br)cc3c2-c2ccccc2)c(C(=O)O)c1OC
O=C(O)c1ccc(-c2ccc(/C=C3\NC(=O)N(Cc4ccc(Cl)cc4)C3=O)o2)cc1Cl
O=C(O)CN1C(=O)/C(=C\c2cc(Br)ccc2OCc2ccc(Cl)cc2)SC1=S
Cc1ccc(F)c(NC(=O)/C(C#N)=C(\O)c2ccc(C(C)(C)C)cc2)c1
Cc1c(Cl)cccc1NS(=O)(=O)c1ccc2c(c1)C1C=CCC1C(c1ccc(C(=O)O)cc1)N2 (centres undefined)
Cc1ccccc1N=C1NC(=O)/C(=C/c2cccn2-c2cccc(C(=O)O)c2)S1
CC(C)S(=O)(=O)C1=NSC2=NC(=O)/C(=C\c3ccc(-c4cccc(C(=O)O)c4)o3)C(=N)N21
O=C(NCCc1ccccc1)c1ccc2c(=O)[nH]c3c(C(=O)NCC4CCCO4)sc(=S)n3c2c1 (centres undefined)
O=C(O)CSCC(=O)N(Cc1ccccc1)c1nc(-c2ccccc2)c(-c2ccccc2)s1
O=C(O)c1[nH]c2ccccc2c1C(c1cccc(O)c1)c1c(C(=O)O)[nH]c2ccccc12
O=C1/C(=C2\C(=O)N(Cc3ccc(F)cc3)c3ccccc32)SC(=S)N1CCS(=O)(=O)O
Cc1ccc2nc(N3C(=O)C(O)=C(C(=O)c4ccco4)C3c3cccc(O)c3)sc2c1 (centres undefined)
C=CCOc1ccc(C(c2c(C(=O)O)[nH]c3ccccc23)c2c(C(=O)O)[nH]c3ccccc23)cc1
Cc1cccc(OCC(=O)Nc2ccc(C(=O)Nc3ccccc3C(=O)O)cc2)c1C
Cc1ccc(Cl)cc1N1CCN(C(=O)Cc2c(C(=O)O)[nH]c3ccc(Cl)cc23)CC1
O=C(O)CCN1C(=O)/C(=C\c2cccc(OCC(=O)Nc3ccc(Cl)cc3)c2)SC1=S
O=C(O)c1ccc(Nc2nc(-c3cc4ccccc4oc3=O)cs2)cc1O
O=C(CCN1C(=O)/C(=C/c2ccco2)SC1=S)Nc1ccc(C(=O)O)c(O)c1
O=C1NN(c2ccc(Cl)c(Cl)c2)C(=O)/C1=C/c1cccc(OC(=O)c2cccs2)c1
CCOc1cc(/C=C2/C(=N)N3C(=NC2=O)SN=C3S(=O)(=O)CC)ccc1OC(=O)c1ccco1
O=C(NN1C(=O)/C(=C\c2ccc(O)c([N+](=O)[O-])c2)SC1=S)c1ccccc1Cl
O=S(=O)(Nc1nc(-c2sccc2Cl)cs1)c1cc(Cl)ccc1Cl
CC(C)(C)CC(C)(C)c1ccc(OCC(=O)N/N=C/c2ccc(S(=O)(=O)O)o2)cc1
Cc1cc(/C=C2/C(=N)N3C(=NC2=O)SN=C3S(C)(=O)=O)c(C)n1-c1ccccc1
COc1cccc(NS(=O)(=O)c2ccc3c(c2)C2C=CCC2C(c2ccc(C(=O)O)cc2)N3)c1 (centres undefined)
CC1=C(C(=O)Nc2ccccc2)C(c2ccc(Cl)cc2)n2c(s/c(=C/c3cccc(OCC(=O)O)c3)c2=O)=N1 (centres undefined)
COc1cccc(C2C3=C(N=c4s/c(=C\c5ccc(OCC(=O)O)cc5)c(=O)n42)c2ccccc2CC3)c1 (centres undefined)
